According to PubChem BioAssay (NCATS):
Results filed as inconclusive are left out. Active and inactive are the calls of the source. Unless noted, calls follow the shape of the dose curve; as a rule, active = well fitted curve in the direction sought with a large enough effect; inconclusive = small, poorly fitted or top-dose-only effect, or another doubt; inactive = no such curve, though single readings can be large; an effect the other way counts as inactive or inconclusive.

Tests used:
[1] = qHTS profiling of the MIPE4 collection as inhibitors of Plasmodium falciparum (DD2) proliferation (Rep 2) (AID 743346; call rule not given here); conditions: P. falciparum Dd2 in erythrocytes, SYBR Green DNA, 72 h; at 28.5 µM unless noted
In short: (§1)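 Erythrocytes infected with P. falciparum (0.3% parasitemia, 2.5% hematocrit) incubated with compounds 72 h at 37 C, 5% CO2. Lysis with saponin/Triton buffer containing SYBR Green I, overnight at room temperature in the dark; DNA fluorescence (485/535 nm) normalised to 0.29 uM artemisinin and DMSO.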

[2] = qHTS profiling of the MIPE4 collection as inhibitors of Plasmodium falciparum (HB3) proliferation (AID 743347; call rule not given here;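 also: plate controls were DMSO vehicle wells for no effect and artemisinin wells for full effect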); conditions: P. falciparum HB3 in erythrocytes, SYBR Green DNA, 72 h; at 28.5 µM unless noted
In short: as §1

[3] = High-throughput drug toxicity screening in the BPDCN cell line Gen2.2 (AID 1224824; call rule not given here;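 also: cells exposed to compounds for 48 h before reading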); conditions: Gen2.2 BPDCN cells; at 45.8 µM (top of the series) unless noted
In short: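 CellTiter-Glo luminescence read after 48 h compound exposure at 37 C defines viability; percent activity set with DMSO as 100% and bortezomib (9.2 uM final) as 0%. 500 exponentially growing cells per well, RPMI plus 10% FBS.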

[4] = High-throughput drug toxicity screening in the BPDCN cell line Cal-1 (AID 1224825; call rule not given here); conditions: Cal-1 BPDCN cell viability, qHTS; at 45.8 µM (top of the series) unless noted
In short: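 500 Cal-1 cells/well, RPMI + glutamine + 10% FBS (phenol red-free); cpd added by pin tool; 48 h, 37C, 5% CO2; CTG 15 min RT, lumi read. Normalised: DMSO 100%, bortezomib 9.2 uM 0%.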

[5] = qHTS assay for measurement of the activity of small molecule inhibitors on Zika virus induced Caspase-3 activity in human iPSC derived neural progenitor cells (hNPCs) (AID 1224857); also: % of control where 0% means no effect; nearly all actives have a fitted effect of over 65% in size
In short: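 Cells were plated at 350 per well and grown 16 to 20 hours. Compound pretreatment lasted one hour, after which ZIKV (2 FFU/cell) was added for 6 hours. Percent inhibition was normalized between uninfected and infected controls.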

[6] = qHTS assay for measurement of the activity of small molecule inhibitors on Zika virus induced Caspase-3 activity in human astrocytoma cells (AID 1224859);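 also: plate controls were ZIKV-infected untreated cells for no effect and uninfected cells for full effect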
In short: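 Percent inhibition of virus-induced caspase-3/7 signal is calculated against uninfected and ZIKV-infected control cells. Cells are SNB-19, infected at 2 FFU/cell for 6 h after 1 h compound exposure.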

[7] = qHTS Screen of the MIPE 4.0 Collection Against Ewings Sarcoma (RDES) (AID 1259252); also: nearly all actives have a fitted effect of over 35% in size; also: potency is read from the fitted curve at half-maximal effect
In short: (§2)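 After a 4 h attachment period in RPMI/5% FBS, cells were pin-dosed with test compounds; DMSO served as negative and 9.2 uM bortezomib (final) as positive control. Luminescent CellTiter-Glo signal at 48 h defined viability.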

[8] = qHTS Screen of the MIPE 4.0 Collection Against Ewings Sarcoma (TC32) (AID 1259256); also: nearly all actives have a fitted effect of over 45% in size; also: potency is read from the fitted curve at half-maximal effect
In short: as §2

[9] = qHTS profiling of the MIPE4 collection as inhibitors of Plasmodium falciparum (3D7) proliferation (AID 743344; call rule not given here;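 also: scaled between DMSO vehicle wells and 0.29 µM artemisinin as full inhibition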); conditions: P. falciparum 3D7 in erythrocytes, SYBR Green DNA fluorescence, 72 h; at 28.5 µM unless noted
In short: as §1

[10] = qHTS profiling of the MIPE4 collection as inhibitors of Plasmodium falciparum (DD2) proliferation (AID 743345; call rule not given here); conditions: P. falciparum Dd2 in erythrocytes, SYBR Green DNA, 72 h; at 28.5 µM unless noted
In short: as §1

[11] = qHTS Screen of the MIPE 4.0 Collection Against Ewings Sarcoma (EW8) (AID 1259255); also: nearly all actives have a fitted effect of over 35% in size; also: potency is read from the fitted curve at half-maximal effect;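 as to viability: 100% = DMSO-treated cells and 0% = medium-only wells without cells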
In short: as §2

[12] = qHTS assay to identify small molecule inhibitors of chordoma cells - UCH-1 (AID 1259355); also: nearly all actives have a fitted effect of over 55% in size; also: potency is read from the fitted curve at half-maximal effect
In short: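 Seed 800 cells per well; incubate overnight at 37 C, 5% CO2. Add test compounds (15 concentrations), then the auranofin–topoisomerase-agent combination. Incubate 48hr, add CellTiter-Glo, wait 30min, read luminescence.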

[13] = qHTS assay to identify small molecule inhibitors of chordoma cells - UCH-2 (AID 1259356); also: potency is read from the fitted curve at half-maximal effect

SMILES	parasite growth, % of control (lower = inhibition) [1] [%]	growth, % of control [2] [%]	cell viability, % of control (lower = more cytotoxic) [3] [%]	viability (% of control) [4] [%]	Potency [5]	Potency [6]	Potency [7]	Potency [8]	parasite growth, % of DMSO control [9] [%]	parasite growth remaining, % of DMSO control (lower = more inhibition) [10] [%]	Potency [11]	Potency [12]	Potency [13]
COc1cc2ncnc(Nc3cccc(Cl)c3)c2cc1OC	24.1	4.11	115	39.5	inactive	inactive	0.118 µM (active)	16.6 µM (active)					
Cc1ncc([N+](=O)[O-])n1CCO	96.3	85.1	180	76.6	inactive	inactive	inactive	inactive	88.2	101	inactive	inactive	inactive
CCCN[C@H]1CCc2nc(N)sc2C1	8.29	6.99	133	78	inactive	inactive	inactive	inactive	5.95	92.8	inactive	inactive	inactive
CCN(CC)CC#CCOC(=O)C(O)(c1ccccc1)C1CCCCC1 (centres undefined)	16.6	11.2	205	104	inactive	inactive	inactive	inactive		58.4	inactive	inactive	inactive
Cc1cc(NS(=O)(=O)c2ccc(N)cc2)no1			56.5	82.3	inactive	inactive	inactive	inactive			inactive	inactive	inactive
S=P(N1CC1)(N1CC1)N1CC1	15.4	3.94	92	27.1	inactive	inactive	16.6 µM (active)	2.64 µM (active)		24.7	6.62 µM (active)	inactive	inactive
Cc1nnc(C(=O)NC(C)(C)c2nc(C(=O)NCc3ccc(F)cc3)c(O)c(=O)n2C)o1	81.9	79.5	126	134	inactive	inactive	inactive	inactive	83.6	91.4	inactive		
O=NN(CCCl)C(=O)NC1CCCCC1			110	102	inactive	inactive	inactive	inactive			inactive	inactive	inactive
CC(C)C1CCC(C(=O)N[C@H](Cc2ccccc2)C(=O)O)CC1 (some centres undefined)	109	85.4	139	99.1	inactive	inactive	inactive	inactive	87.2	118	inactive	inactive	inactive
CCC(C)(C)c1ccc(CC(C)CN2C[C@@H](C)O[C@@H](C)C2)cc1 (some centres undefined)	39	26.4	129	108	inactive	inactive	inactive	inactive	17.4	82.2	inactive	inactive	inactive
CO[C@@]12[C@H](COC(N)=O)C3=C(C(=O)C(C)=C(N)C3=O)N1C[C@@H]1N[C@@H]12	6.98		2.55	2.42	inactive	inactive	0.0332 µM (active)	0.0037 µM (active)	6.13	7.06	0.0662 µM (active)	17.8 µM (active)	inactive
NNC(=O)c1ccncc1	8.5		88.1	99.3	inactive	inactive	inactive	inactive	5.29		inactive		
COC(=O)Nc1nc2ccc(S(=O)c3ccccc3)cc2[nH]1 (centres undefined)	68.5		86.3	22.2	inactive	inactive	11.8 µM (active)	11.8 µM (active)	67	82.8	13.2 µM (active)		
Oc1c(Cl)cc(Cl)c2cccnc12	45.4		10.5	9.09	inactive	inactive	13.2 µM (active)	7.43 µM (active)	123		8.33 µM (active)		23.1 µM (active)
